Bioassay records as filed in PubChem BioAssay.
In the library only some 10% were active in any assay of this set; here they are far more common.
JMJD2A Tudor – blocks the human JMJD2A Tudor domain; AlphaScreen JMJD2A-Tudor / H3K4me3 peptide binding; 390,000 compounds, 4.4% hits; Potency, µM (series often up to 114 µM), for inactives: top-dose activity change, negative = inhibition, most hits filed as inhibitors; also: potency is read from the fitted curve at half-maximal effect; % is scaled to controls: 0 for no effect and ±100 for the full control effect; nearly all actives have a fitted effect of over 50% in size
Target sequence (O75164 whole entry, looked up, the tested form may be a part): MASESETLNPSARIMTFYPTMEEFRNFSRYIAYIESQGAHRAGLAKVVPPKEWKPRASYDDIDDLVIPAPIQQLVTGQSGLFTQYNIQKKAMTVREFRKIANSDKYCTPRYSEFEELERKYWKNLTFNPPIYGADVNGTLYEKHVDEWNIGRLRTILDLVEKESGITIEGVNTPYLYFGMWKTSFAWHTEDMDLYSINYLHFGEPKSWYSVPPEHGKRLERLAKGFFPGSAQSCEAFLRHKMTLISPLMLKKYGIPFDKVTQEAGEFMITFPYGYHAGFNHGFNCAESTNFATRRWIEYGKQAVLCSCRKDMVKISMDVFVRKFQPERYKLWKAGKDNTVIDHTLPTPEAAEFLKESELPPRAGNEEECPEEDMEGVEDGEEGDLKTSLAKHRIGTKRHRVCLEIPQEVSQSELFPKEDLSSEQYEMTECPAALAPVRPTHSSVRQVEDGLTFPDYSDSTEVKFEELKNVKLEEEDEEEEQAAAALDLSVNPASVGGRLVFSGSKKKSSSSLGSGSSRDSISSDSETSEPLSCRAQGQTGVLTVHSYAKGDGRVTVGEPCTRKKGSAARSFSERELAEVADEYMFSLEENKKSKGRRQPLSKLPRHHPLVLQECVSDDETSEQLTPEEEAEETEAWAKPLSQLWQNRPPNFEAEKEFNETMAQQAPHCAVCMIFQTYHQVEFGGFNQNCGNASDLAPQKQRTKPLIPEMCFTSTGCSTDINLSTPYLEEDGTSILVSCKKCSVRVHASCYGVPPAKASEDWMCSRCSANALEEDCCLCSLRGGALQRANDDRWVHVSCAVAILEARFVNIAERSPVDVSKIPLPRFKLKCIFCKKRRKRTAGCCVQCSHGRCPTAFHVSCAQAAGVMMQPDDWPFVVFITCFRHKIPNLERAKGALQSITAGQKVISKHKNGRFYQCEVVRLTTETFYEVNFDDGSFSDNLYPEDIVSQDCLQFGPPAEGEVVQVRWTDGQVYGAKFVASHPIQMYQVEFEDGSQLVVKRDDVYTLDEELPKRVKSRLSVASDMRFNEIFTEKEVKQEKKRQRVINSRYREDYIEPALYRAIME
BAZ2B block – BAZ2B (human) inhibition; Q9UIF8; AID 504333; Potency, µM (highest dose often 114 µM), for inactives: top-dose activity change, negative = inhibition, most hits filed as inhibitors; 360,000 compounds, 4.4% hits; AlphaScreen BAZ2B-H3K14Ac peptide displacement; also: potency is read from the fitted curve at half-maximal effect; % is scaled to controls: 0 for no effect and ±100 for the full control effect; nearly all actives have a fitted effect of over 60% in size
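AlphaScreen luminescence quantifies BAZ2B engagement of H3K14Ac peptide; the protein and biotinylated peptide are both at 50 nM final, buffer PBS pH 7.4 with 0.01% Tween-20, all steps at room temperature.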
CtBP-E1A blk – blocks the CtBP interaction with E1A. AlphaScreen GST-E1A/His-CtBP binding, 1536-well; hits give low values. 340,000 compounds, 0.49% hits. AID 651724. activity change, % (test concentration not listed); in the data active = activity change below about -65%; inconclusive = mostly about -30% to -63%; also: % is scaled to controls: 0 for no effect and ±100 for the full control effect
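Steps: dispense buffer (Tris pH 8.0, NaCl 300 mM, TCEP 1 mM, BSA, Tween 20); add 5X protein mix (GST-E1A, His-CtBP, 125 nM each); pin 23 nL compound; 2 h at 37 °C, dark; add 5X beads (50 ug/mL); 1 h; read.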
G9a inh – inhibitors of human histone lysine methyltransferase G9a; Potency, µM (highest dose often 102 µM), for inactives: at the highest dose activity, negative = inhibition, usual class: inhibitors; 350,000 compounds, 8.8% hits; G9a H3K9 monomethylation, AlphaScreen, 2 h; AID 504332; also: potency is read from the fitted curve at half-maximal effect; % is scaled to controls: 0 for no effect and ±100 for the full control effect; nearly all actives have a fitted effect of over 75% in size
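Signal arises when biotinylated H3K9 peptide, once monomethylated, bridges streptavidin donor and antibody-captured acceptor beads. Enzyme at 20 nM was preincubated 15 min with test compounds; peptide 500 nM and SAM 20 uM then reacted for 2 h.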
Six1-Eya2 blk – inhibitors of human Six1/Eya2 interaction; AlphaScreen GST-Six1/His-Eya2 binding, biochemical; hits give low values; activity change, % (test concentration not listed); 360,000 compounds, 0.56% hits; in the data active = activity change below about -65%; inconclusive = mostly about -30% to -63%; also: % is scaled to controls: 0 for no effect and ±100 for the full control effect
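AlphaScreen luminescence read after one hour at 37 °C in darkness. Pin-transferred compounds met GST-Six1 and His-Eya2 protein (5X stock 250 nM/500 nM) plus glutathione donor and Ni-chelate acceptor beads (5X, 50 ug/mL).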
HP1b binding inh – blocks HP1-beta chromodomain binding to methylated histone tails; P83916; AlphaScreen HP1-beta / biotin-H3K9me3 peptide binding; Potency, µM (highest dose often 114 µM), for the others: top-dose activity change, negative = inhibition, actives largely listed as inhibitors; 390,000 compounds, 0.56% hits; also: potency is read from the fitted curve at half-maximal effect; nearly all actives have a fitted effect of over 70% in size
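HP1-beta protein (50 nM final) preincubated 30 min at room temperature with biotinylated H3(1-18)K9me3 peptide (50 nM) in PBS pH 7.4, 0.01% Tween-20, then compound added for 30 min. AlphaScreen streptavidin donor/nickel chelate acceptor beads (10 ug/mL final), 30 min dark, luminescence read.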
An asterisk follows results filed as active; ? = inconclusive; . = not tested or not shown; [ ] = dose if it differs, or a comment. Unless noted, calls follow the shape of the dose curve; as a rule, active = well fitted inhibition curve with a large enough effect; inconclusive = small, poorly fitted or top-dose-only effect; inactive = no such curve, though single readings can be large or run the other way.

SMILES	JMJD2A Tudor	BAZ2B block	CtBP-E1A blk	G9a inh	Six1-Eya2 blk	HP1b binding inh
OC(COc1ccccc1Cl)CN1CCN(CC(O)COc2ccccc2Cl)CC1 (stereo not given)	-14%	-32%	-10	-45%[59 µM]	-4	-23%
COC(=O)Cn1c(=NC(=O)c2ccc3c(c2)OCCO3)sc2ccccc21	-6%	8%	.	-8%[59 µM]	.	35%[57 µM]
O=C(Nc1nnc(C2CC2)s1)c1cc2ccccc2o1	-3%	4%	1	14µM*	-2	49%
CCOc1cc(CNc2ccc3c(c2)OCCO3)cc(Br)c1OC	40µM*	22µM*	?	4µM*	?	-69%
CCOc1cccc(-c2nnc3sc(-c4ccc(C)cc4)nn23)c1	.	24%	.	14%	.	.
CCN(CC)S(=O)(=O)c1ccc(OC)c(NC(=O)c2ccc(N3CCCC3=O)cc2)c1	5%	9%	5	-1%[59 µM]	10	41%
COc1ccc(N2CCN(c3c(S(=O)(=O)c4ccccc4)cnc4ccc(OC)cc34)CC2)cc1	?	?	?	8.9µM*	?	?
CCCCCNC(=O)C(c1ccccc1)n1c(=O)c(-c2cc3ccccc3[nH]2)nc2ccccc21 (stereo not given)	.	.	-10	.	65	.
O=c1ccn([C@@H]2O[C@H](CNCc3ccccc3OCc3ccc(Cl)cc3Cl)[C@@H](O)[C@H]2O)c(=O)[nH]1	.	.	-6	.	0	.
O=C(NCCCO)/C(=C\c1ccco1)NC(=O)c1ccco1	-13%	-6%	.	71µM*	1	25%
Cc1ccc(C23CC4CC(CC(NC(=O)NCCN(C)C)(C4)C2)C3)cc1	3%	2%	-3	?	0	40%
CCn1c([N+](=O)[O-])nc2c1c(=O)[nH]c(=O)n2C	-32%	-15%	.	40µM*	-1	-3%
COc1ccc(NC(=O)COC(=O)Cn2nnc3ccccc32)cc1	-10%	-5%	-23	19%	8	37%
COc1ccc(CCCc2n[nH]c(=S)n2C)cc1C	5.6µM*	-24%	-2	11µM*	2	?
COc1cccc(C2C3=C(CCCC3=O)Nc3[nH]n(-c4ccccc4)c(=O)c32)c1 (stereo not given)	-13%	-30%	0	?	-6	10%
COc1ccc(-c2nnc(NC(=O)C3=COCCO3)o2)cc1	-10%	28µM*	-19	-24%[59 µM]	-29	16%
CC(=O)N1CCc2c(sc(NC(=O)Cc3ccccc3)c2C#N)C1	3%	-2%	5	-4%[59 µM]	-1	43%
Cc1cc(C)cc(N2CCCn3c2nc2c3c(=O)[nH]c(=O)n2C)c1	-4%	1%	-12	6%	2	19%
OC[C@H]1O[C@@H]2O[C@H]3[C@H](O)[C@@H](O)[C@@H](O[C@H]4[C@H](O)[C@@H](O)[C@@H](O[C@H]5[C@H](O)[C@@H](O)[C@@H](O[C@H]6[C@H](O)[C@@H](O)[C@@H](O[C@H]7[C@H](O)[C@@H](O)[C@@H](O[C@H]8[C@H](O)[C@@H](O)[C@@H](O[C@H]1[C@H](O)[C@H]2O)O[C@@H]8CO)O[C@@H]7CO)O[C@@H]6CO)O[C@@H]5CO)O[C@@H]4CO)O[C@@H]3CO	.	.	.	32%[59 µM]	.	.
COCCCNC(=S)N/N=C/c1ccc(O)cc1	-16%	-18%	.	7%	2	42%
O=C(Nc1ccc2c(c1)OCO2)N1CCCc2ccccc21	-7%	-16%	-7	56µM*	-4	15%
Cc1cc(Br)ccc1OCCOCCN1CCCC1	25µM*	?	.	.	13	2%
COc1ccc(-n2c(-c3ccc(F)cc3)cn3c4c(=O)n(C)c(=O)n(C)c4nc23)cc1	-4%	-15%	.	0%[59 µM]	.	27%
O=C1/C(=C\c2ccco2)SC(=S)N1C1CCCCC1	.	10µM*	.	6%[0.501 µM]	.	.
Cc1ccccc1N/C(=C(/C(Cl)=C(Cl)Cl)[N+](=O)[O-])n1nnc2ccccc21	?	50µM*	-4	10µM*	-4	-5%
SMILES	JMJD2A Tudor	BAZ2B block	CtBP-E1A blk	G9a inh	Six1-Eya2 blk	HP1b binding inh
CN=c1scc(-c2ccc(F)cc2)n1/N=C/c1ccc(O)c(O)c1	32µM*	10µM*	-27	4.5µM*	?	40µM*
Cc1ccc(C)c(OCCSc2nc3ccccc3n2CC(=O)N2CCOCC2)c1	-30%	?	.	?	.	22%
CNC(=O)c1c(NC(=O)c2ccc(S(=O)(=O)N3CCCCC3)cc2)sc2c1CCC2	-11%	6%	.	1%[59 µM]	.	26%[57 µM]
NC(=O)c1ccc[n+](Cc2ccccc2)c1	-5%	1%	2	71µM*	1	34%
CC(=O)c1sc(=S)n(-c2ccccc2)c1C	-7%	-3%	7	28%	-5	18%
O=C(NCc1cccs1)C1CCN(C(=O)N2CCOc3ccccc32)CC1	-4%	-6%	.	-19%[59 µM]	.	31%
O=C(O)C1(Cc2nc3ccccc3[nH]2)CCCC1	-3%	-4%	-12	-15%	3	31%
CCOC(=O)CN(C(=O)c1snc(C(N)=O)c1N)C(C(=O)NC1CCCCC1)c1ccc(F)cc1 (stereo not given)	?	79µM*	-19	0%[59 µM]	8	42%
CC(C)Nc1nc(NC(C)C)nc(N(C)C(N)=O)n1	-6%	?	10	?	0	31%
COc1ccccc1N1CCN(S(=O)(=O)c2ccc(-c3cc(C(F)(F)F)on3)s2)CC1	-2%	-1%	.	6%[59 µM]	.	46%
Cc1[nH]c(C)c(S(=O)(=O)N2CCN(c3ccccc3)CC2)c1C(=O)N1CCCC1	-25%	-12%	-1	45µM*	0	6%
Cc1cc2c(s1)c1cnn(Cc3cccc(C)c3F)c(=O)c1n2C	-23%	.	.	.	.	.
O=C(Cc1ccc(S(=O)(=O)N2CCOCC2)s1)Nc1ccccc1N1CCCC1	-23%	?	-7	.	0	7%
C=CCc1ccccc1OCC(O)CN1CCN(c2ccccc2)CC1 (stereo not given)	?	50µM*	.	?	.	-13%
Cc1ccc(CNC(=O)[C@H](C)NC(=O)C2CCN(C(=O)[C@@H]3CCCN3C(=O)OC(C)(C)C)CC2)cc1	4%	8%	9	-9%[12.7 µM]	5	25%
C=CCc1ccccc1OCCNCc1ccccc1	0.89µM*	?	0	8.9µM*	18	?
COCCCNC(=O)CN1C(=O)c2c(c3ccccc3n2C)C1c1ccc(OC)cc1 (stereo not given)	6%	-16%	.	2%[59 µM]	.	37%
Cc1ccc(NC(=O)c2ccncc2)cc1S(=O)(=O)N(C)C	-6%	11%	2	50µM*	-3	33%
Cc1cccc(N2CCN(C(=O)CCC(=O)N3CC(C)Oc4ccc(C)cc43)CC2C)c1 (stereo not given)	?	?	0	45µM*	0	-10%
CC1=NN(c2ccccc2)C(=O)/C1=C/C=C/c1ccccc1	8.9µM*	7.9µM*	-16	5µM*	-5	32µM*
O=C(O)COc1ccc(/C=C/c2nc(-c3ccccc3O)n[nH]2)cc1	-1%	-30%	.	13µM*	-3	33%
